Laboratory results taken from PubChem BioAssay (NCI).
“And” between values parts separate entries of the source, which are not always exact repeats. Equal entries are not always repeated. This is part of a sample that, as a whole, favours compounds with a hit. Of some 83,000 tested, about 20% had one in any assay.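 The endpoint reported here, percent growth, reads 100 for growth as untreated, 0 for no net growth and -100 for all cells dead.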 Values without a mark were called inactive. The source made the active and inactive calls.

What follows are molecules tested on NCI-H23 lung (assay: NCI-60 one-dose screen, 48 h (100 = growth as untreated, 0 = no growth, -100 = all killed)). Settings: 10 µM unless noted.
Experimental: Growth inhibition of the NCI-H23 human Non-Small Cell Lung tumor cell line is measured as a screen for anti-cancer activity. Cells are grown in 96 well plates and exposed to the test compound for 48 hours. Compounds are tested at a single concentration, which is 10^-5 M for most compounds. The reported endpoint is percent growth (GI% or GIPRCNT), where numbers from 0 - 100% represent growth inhibition, and numbers from -100% - 0 represent cell death. For example, a value of 40 represents 60% growth inhibition. A value of 0 means no net growth occurred over the course of the experiment. A value of -40 indicates 40% of cells at the beginning of the experiment died by the end of the experiment. A value of -100 means all cells are dead at the end of the experiment.
NCI-60 Human Tumor Cell Lines Screen was performed using the standard one-dose NCI protocol, which is described in more detail at https://dtp.cancer.gov/discovery_development/nci-60/default.htm.
Compounds with GIPRCNT values below 10 were considered active. Activity score was based on GIPRCNT using the following formula: […]
Score is 0 for GIPRCNT values of 100 or above, 50 for GIPRCNT values of 0, and 100 for GIPRCNT values of -100.
Work on `O=C/C=C/c1ccco1` yielded a growth of 101%. With `NC(=O)c1c(Br)c(Br)c(Br)c(Br)c1C(=O)O` (tested in a mixture with another compound) the growth was 99.9% and 100%. In the case of `CN(C)c1ccc(C=C2C(=O)NC(=O)NC2=O)cc1`, the growth is reported as 70.8%. `O=P1(N(CCCl)CCCl)NCCCO1` (stereo not given) gave a growth of 112%. With `CCCN1C(=O)NC(=O)C(CC)(N2C(=O)c3c(F)c(F)c(F)c(F)c3C2=O)C1=O` (stereo not given) the growth was -52.1% (active). In the case of `C(=NC1CCCCC1)=NC1CCCCC1`, the growth is reported as 106% and 31.1%. In the case of `O=[N+]([O-])c1ccc(OCc2ccc(S(=O)(=O)F)c(Cl)c2)c(Cl)c1`, the growth is reported as 99.2%. `CCCCOCCOP(=O)(OCCOCCCC)OCCOCCCC` was tested, and the growth was 101%. Molecule `CC12CCC3C4CCC(=O)C=C4CCC3C1CC1CC(=O)OC12` (stereo not given) has a growth of 96.2%. Work on `O=CC1(c2ccccc2)CCN(Cc2ccccc2)CC1` yielded a growth of 101%. With `ClC1OC(Cl)(Cl)C(Cl)(Cl)OC1(Cl)Cl` (stereo not given) the growth was 98.6%. In the case of `Cc1ccc(P(=O)(O)O)cc1`, the growth is reported as 108%. For `COc1cc2c(cc1OC)[C@@H]1C(=O)c3ccc4c(c3O[C@@H]1CO2)C[C@H](C(C)C)O4`, the growth was 34.2%. For `O=c1c2ccccc2nc(-c2ccccc2Cl)n1-c1nnc(C(F)(F)F)s1`, the growth was -0.336% (active). `CC(=O)Cc1ccc2c(c1)OCO2` showed a growth of 93.9%. For `COC(=O)C1=CCCN(C)C1`, the growth was 104% and 101%. `CN1C2CCC1[C@@H](COC(=O)c1ccccc1)[C@@H](O)C2` (stereo not given in full) showed a growth of 108%. `CC[C@H](C)[C@H](NC(=O)c1cnccn1)C(=O)N(C)[C@H](C[C@@H](OC(C)=O)c1nc(C(=O)N[C@@H](Cc2ccccc2)C[C@H](C)C(=O)OC)cs1)C(C)C` gave a growth of 26.2%. Molecule `COC12CC3(C)C(C4=CC(=O)OC4)CCC3(O)C3CCC4=CC(=O)CCC4(CO1)C32` (stereo not given) has a growth of 99%. For `CC[C@H](C)[C@H](NC(=O)[C@H]1CCCCN1C)C(=O)N(C)[C@H](C[C@@H](OC(C)=O)c1cccc(C(=O)N[C@@H](Cc2ccccc2)C[C@H](C)C(=O)OC)n1)C(C)C`, the growth was 22.4%. `CNC(=O)O/N=C(\SC)C(=O)N(C)C` showed a growth of 93.4%. In the case of `Cc1cc(C(C)(C)C)ccc1O`, the growth is reported as 90.9%. `Cn1cc(-c2csc(-c3cn(CCCCN4CCOCC4)c4ccc(F)cc34)n2)c2cccnc21` was tested, and the growth was 80.3%. In the case of `CN1CCN(c2ccc(Cl)cc2)CC1`, the growth is reported as 73.6%. For `NC(N)=NC(N)=Nc1ccc(Cl)cc1`, the growth was 103%. For `O=C(CCCN1CCC2(CC1)C(=O)NCN2c1ccccc1)c1ccc(F)cc1`, the growth was 95.1% and 49.3%. `CC[C@H](C)[C@H](NC(=O)[C@H]1CCCCN1C)C(=O)N(C)[C@H](C[C@@H](OC(C)=O)c1nc(C(=O)NC23C4C5C2C2C3C4C52C(=O)OC)cs1)C(C)C` (stereo not given in full) was tested, and the growth was 18.6%. In the case of `C[C@@]12CCCc3coc(c31)C(=O)c1cc3c(cc12)C(=O)C1=C(NCCS1(=O)=O)C3=O`, the growth is reported as -36.4% (active). `CC[C@H](C)[C@H](NC(=O)CN(C)C)C(=O)N(C)[C@H](C[C@@H](OC(C)=O)c1nc(C(=O)NC23CC(C(=O)OC)(C2)C3)cs1)C(C)C` showed a growth of 33.3%. In the case of `O=C1CN2CCC1CC2`, the growth is reported as 101%. `O=C(O)c1ccc(=O)[nH]c1` was tested, and the growth was 88.5% and 105%. In the case of `O=C1NC(=O)C(=C/C=C/c2ccccc2)C(=O)N1`, the growth is reported as -49% (active). `CC[C@H](CC[C@@H](C)[C@H]1CC[C@H]2[C@@H]3CC[C@H]4C[C@]5(CC[C@]4(C)[C@H]3CC[C@]12C)OO[C@](C)(C(F)(F)F)O5)C(C)C` showed a growth of 92.3%. Molecule `CCCC[C@H]1C(=O)O[C@H](C)[C@H](NC(=O)c2cccc(NC=O)c2O)C(=O)O[C@@H](C)[C@@H]1OC(=O)CC(C)C` has a growth of 42%. In the case of `OCCNC1CCCCC1`, the growth is reported as 108%. `CC1=CC(=Nc2ccc(N(CCCl)CCCl)cc2)C=C(C)C1=O` showed a growth of 23%. For `COc1ccc(C(C#N)C(C)=O)cc1` (stereo not given), the growth was 97.9%. `N#CCC(=O)c1ccccc1` gave a growth of 97.7%. Molecule `CC1(C)C=Cc2c(ccc3c2[N+]([O-])=C2C3=C[C@@]34NC(=O)[C@]5(CCCN5C3=O)C[C@@H]4C2(C)C)O1` has a growth of 63.2%. `Oc1cc(N2CC2)c(O)cc1N1CC1` was tested, and the growth was -37.9% (active).
